HepG2 tox-1 – kills HepG2 cells in TGF-b inhibitor counter-screen. AID 588856. Potency, µM (series often up to 46.1 µM), usual class: cytotoxic. 0.76% of 410,000 active. HepG2 CAGA-GFP viability, ATP luminescence, 18 h
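CellTiter-Glo luminescence gave cytotoxicity after 18 hours at 37 degrees C. The cells were HepG2 CAGA-GFP in 1% FBS DMEM, stimulated with 500 pg/mL TGF-beta after compound addition. %Activity was normalised to no-cell wells (complete cell-killing) and DMSO (no toxicity), and curves were fitted and classified.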
IL-1B inflam inh – inflammasome signaling inhibition, IL-1 beta readout. THP-1 LPS/ATP IL-1B secretion, AlphaLISA, 16 h; active compounds read low. activity change, % at 57.5 µM. 4.7% of 360,000 active. AID 743279; in the data active = activity change below about -50%; inconclusive = mostly about -30% to -49%
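Secreted IL-1B measured by AlphaLISA bead assay after 16 h compound exposure of THP-1 cells; compounds (final up to 57.5 uM) added 1 h before LPS (250 ng/mL) and ATP (1.25 mM) stimulation; lower signal means less secretion.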
S-ASM inh – blocks human secretory acid sphingomyelinase | 0.006% of 340,000 active | Potency, µM (top dose mostly 57.5 µM), usual class: inhibitors | AID 504937 | placental ASM, HMU-PC fluorogenic substrate, 60 min
Target sequence (P17405 47-631 limits assumed): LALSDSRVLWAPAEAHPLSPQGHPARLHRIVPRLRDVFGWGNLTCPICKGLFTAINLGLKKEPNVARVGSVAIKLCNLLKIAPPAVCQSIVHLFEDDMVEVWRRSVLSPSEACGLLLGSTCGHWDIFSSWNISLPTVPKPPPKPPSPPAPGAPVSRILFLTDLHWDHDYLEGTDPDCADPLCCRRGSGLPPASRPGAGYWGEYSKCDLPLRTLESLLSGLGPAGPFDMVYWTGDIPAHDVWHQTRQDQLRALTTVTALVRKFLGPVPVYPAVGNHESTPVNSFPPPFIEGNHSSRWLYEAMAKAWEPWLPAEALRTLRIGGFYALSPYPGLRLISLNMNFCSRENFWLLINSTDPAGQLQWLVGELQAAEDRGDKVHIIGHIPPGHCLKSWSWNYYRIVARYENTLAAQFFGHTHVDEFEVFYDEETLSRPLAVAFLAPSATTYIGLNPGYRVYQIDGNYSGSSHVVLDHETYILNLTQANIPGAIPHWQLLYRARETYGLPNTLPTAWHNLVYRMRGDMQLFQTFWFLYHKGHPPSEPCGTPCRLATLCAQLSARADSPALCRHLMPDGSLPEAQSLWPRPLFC
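Steps: dispense placental human ASM, pin compound, wait 10 min at room temperature, add HMU-PC0 substrate at 9 uM final, incubate 60 min at 37 °C, add stop solution raising pH to 10, read fluorescence.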
DT40 TDP1 no CPT – qHTS for Inhibitors of human tyrosyl-DNA phosphodiesterase 1 (TDP1): qHTS in cells in absence of CPT | Potency, µM (highest dose often 46.2 µM), actives largely listed as inhibitors | DT40 Tdp1-/- hTDP1 cells, no CPT, ATP luminescence, 48 h | 15% of 420,000 active; note: nearly all actives have a fitted effect of over 55% in size
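DT40 Tdp1-/-;hTDP1 cells, no CPT (DMSO vehicle only), 400 cells/well; compounds pin-transferred; ≥48 hr, 37 °C; CellTiter-Glo 30 min RT dark, luminescence read.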
TGFb inhibitor – inhibitors of TGF-b signaling. HepG2 CAGA-GFP TGF-b/SMAD3 reporter, GFP fluorescence, 18 h; TGF-beta stimulated, 500 pg/mL final. Potency, µM (highest dose often 46.1 µM), hits mostly inhibitors. 1.2% of 410,000 active; note: nearly all actives have a fitted effect of over 65% in size
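TGF-beta reporter screen: HEPG2 CAGA-GFP, 1% FBS, 500 pg/mL TGF-beta final, 18 h; per-cell GFP summed per well; curves fitted and categorized by class.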
TDP1 cell CPT – DT40-hTDP1 cell growth loss with CPT; chicken DT40 Tdp1-/-;hTDP1 cells + 20 nM CPT, ATP luminescence, 48 h; Potency, µM (doses to about 46.2 µM), most hits filed as inhibitors; 12% of 420,000 active; note: nearly all actives have a fitted effect of over 55% in size
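Cell growth measured by CellTiter-Glo luminescence after a minimum 48 h, 37 C compound exposure with 20 nM CPT in Tdp1-knockout DT40 cells stably expressing hTDP1, seeded 400/well; qHTS titration format.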
TGFb confirm – TGF-b pathway inhibition, cherry-pick retest | shares compounds with TGFb inhibitor | HepG2 CAGA-GFP TGF-b reporter, GFP fluorescence, 18 h; cells stimulated with TGF-beta, 500 pg/mL | Potency, µM (highest dose often 46.1 µM), usual class: inhibitors | 63% of 1,600 active | AID 720534; note: nearly all actives have a fitted effect of over 65% in size
HepG2 tox-2 – counter-screen for TGF-b inhibitors: cytotoxicity in HepG2 cells. HepG2 CAGA-GFP viability, ATP luminescence, 18 h; cells stimulated with TGF-beta, 500 pg/mL. Potency, µM (series often up to 46.1 µM), hits mostly inhibitors. shares compounds with TGFb inhibitor. 27% of 1,600 active. AID 720535; note: nearly all actives have a fitted effect of over 70% in size
CCL64 TGFb inh – blocks TGF-b signaling in CCL64 reporter cells | 41% of 1,600 active | CCL64 CAGA-GFP reporter, TGF-b stimulated, GFP fluorescence, 18 h | AID 720536 | shares compounds with TGFb inhibitor | Potency, µM (highest dose often 46.1 µM), usual class: inhibitors; note: nearly all actives have a fitted effect of over 65% in size
COP TGFb inh – blocks TGF-b signaling in HepG2 COP reporter | 3% of 1,600 active | shares compounds with TGFb inhibitor | HepG2 COP-GFP TGF-b reporter, GFP fluorescence, 18 h; cells stimulated by added recombinant TGF-beta | Potency, µM (series often up to 46.1 µM), usual class: inhibitors; note: nearly all actives have a fitted effect of over 70% in size
Of the large screens only hits and unclear results are named; the others gave an inactive call (follow-up assays come after a bar, where shown). Rows were chosen to be rich in hits. Some 19% of all compounds tested hit in one or more screens of this group. Unless noted, calls come from the whole dose curve; as a rule, active = well fitted curve in the direction sought with a large enough effect; inconclusive = small, poorly fitted or top-dose-only effect, or another doubt; inactive = no such curve, though single readings can be large; an effect the other way counts as inactive or inconclusive.

Cc1cc(NC(=O)CSc2ncc(C(=O)Nc3ccc(F)cc3)c(=O)n2C)no1	none (no result: IL-1B inflam inh, S-ASM inh)
CCOc1cc(-c2nc(-c3ccc(-c4ccccc4)nc3OCC)no2)cc(OCC)c1OCC	DT40 TDP1 no CPT inconclusive, TDP1 cell CPT inconclusive (no result: IL-1B inflam inh, S-ASM inh)
C=C(C(=O)c1ccccc1)C(C)CC(=O)c1ccccc1 (stereo not drawn)	IL-1B inflam inh -106, DT40 TDP1 no CPT 15µM, TGFb inhibitor 13µM, TDP1 cell CPT 23µM | TGFb confirm 4.6µM | HepG2 tox-2 15µM | CCL64 TGFb inh 15µM | COP TGFb inh inactive
COc1cc(CNCc2ccccc2C(F)(F)F)cc(OC)c1	TDP1 cell CPT inconclusive
CCOc1c(Cl)cc(/C=N/NC(N)=S)cc1OC	DT40 TDP1 no CPT 23µM, TGFb inhibitor 14µM, TDP1 cell CPT inconclusive | TGFb confirm inconclusive | HepG2 tox-2 inactive | CCL64 TGFb inh inconclusive | COP TGFb inh inactive
CCCCSc1nc(C)cc(SCC(=O)N/N=C/c2cccc(OC)c2O)n1	DT40 TDP1 no CPT 1.3µM, TGFb inhibitor 7.9µM, TDP1 cell CPT 1.5µM | TGFb confirm 8.2µM | HepG2 tox-2 inconclusive | CCL64 TGFb inh 12µM | COP TGFb inh inactive
NS(=O)(=O)c1ccc(CCNC(=O)C(=O)NCC2OCCN2S(=O)(=O)c2ccc(F)cc2)cc1 (stereo not drawn)	none
COc1ccc(/C=C/C(=O)c2ccc([N+](=O)[O-])o2)cc1OC	HepG2 tox-1 11.2µM, IL-1B inflam inh -101.9, DT40 TDP1 no CPT 1.16µM, TGFb inhibitor 2.51µM, TDP1 cell CPT 0.581µM | TGFb confirm 2.91µM | HepG2 tox-2 4.61µM | CCL64 TGFb inh 2.06µM | COP TGFb inh inactive
CC(C)(C)C(=O)/C(=C/c1ccncc1)n1cncn1	HepG2 tox-1 14µM, IL-1B inflam inh -98, DT40 TDP1 no CPT 1.6µM, TGFb inhibitor 4.5µM, TDP1 cell CPT 3.3µM | TGFb confirm 18µM | HepG2 tox-2 13µM | CCL64 TGFb inh 5.8µM | COP TGFb inh inconclusive
CCCn1c(=S)[nH]c2cc(C(=O)N3CCN(c4ccc(F)cc4)CC3)ccc2c1=O	TDP1 cell CPT inconclusive (no result: S-ASM inh)
CCOc1ccc(C(=O)NC(=S)Nc2cccc(NC(=O)c3ccco3)c2)cc1[N+](=O)[O-]	IL-1B inflam inh inconclusive, DT40 TDP1 no CPT 15µM, TGFb inhibitor 8.9µM, TDP1 cell CPT inconclusive | TGFb confirm 8.2µM | HepG2 tox-2 inactive | CCL64 TGFb inh inconclusive | COP TGFb inh inactive
CCOc1cc(CNCc2ccccn2)cc(Cl)c1OC	none
Cc1ccc(NS(=O)(=O)c2ccc(N3CCN(c4ccc(O)cc4)CC3)c([N+](=O)[O-])c2)c(C)c1	IL-1B inflam inh inconclusive, DT40 TDP1 no CPT 16µM, TGFb inhibitor 14µM, TDP1 cell CPT inconclusive | TGFb confirm 12µM | HepG2 tox-2 inconclusive | CCL64 TGFb inh inconclusive | COP TGFb inh inactive
CCc1nc(OCc2ccco2)c2sc3nc4c(cc3c2n1)COC(C)(C)C4	DT40 TDP1 no CPT 16µM, TGFb inhibitor inconclusive, TDP1 cell CPT 26µM | TGFb confirm inconclusive | HepG2 tox-2 inactive | CCL64 TGFb inh inactive | COP TGFb inh inactive
